The panel holds about 79,000 compounds, 15% with a hit somewhere; the sample as a whole holds those more often. Rule as the data show it: active = growth inhibition above about 70%; inactive = the rest.
Experiments:
[1] = NCI Yeast Anticancer Drug Screen. Data for the rad50 strain (AID 155);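 also: 0% = growth of vehicle-only cultures of the same strain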; conditions: S. cerevisiae rad50 strain growth inhibition; at 50.0 µM; hits give high values
Procedure, shortened: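 Relative growth inhibition (compound vs vehicle) was measured in yeast with a defined repair-gene alteration.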

[2] = NCI Yeast Anticancer Drug Screen. Data for the mec2-1 strain (AID 157); conditions: S. cerevisiae mec2-1 strain, at 50.0 µM, hits give high values
Procedure, shortened: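 Strain: mec2-1 (DNA repair/cell cycle alteration). Compound exposure, then growth measured; inhibition expressed relative to vehicle.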

[3] = NCI Yeast Anticancer Drug Screen. Data for the sgs1 mgt1 strain (AID 161);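 also: 0% = growth of cultures given vehicle only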; conditions: S. cerevisiae sgs1 mgt1 strain, at 50.0 µM, hits give high values
Procedure, shortened: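 Genetically altered yeast, compound exposure, growth inhibition relative to vehicle.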

[4] = NCI Yeast Anticancer Drug Screen. Data for the cln2 rad14 strain (AID 165);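 also: 0% = growth equal to vehicle treated cultures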; conditions: S. cerevisiae cln2 rad14 strain, at 50.0 µM, hits give high values
Procedure, shortened: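 Compounds are applied to the cln2 rad14 yeast strain, and growth is then compared with that of vehicle-treated cultures to give inhibition.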

[5] = NCI Yeast Anticancer Drug Screen. Data for the bub3 strain (AID 167); conditions: S. cerevisiae bub3 mutant strain, at 50.0 µM, hits give high values
Procedure, shortened: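 Screening used yeast with an engineered genetic alteration affecting cell cycle control. Compound-exposed cultures were compared with vehicle cultures, and reduced growth was taken as inhibition.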

[6] = NCI Yeast Anticancer Drug Screen. Data for the mlh1 rad18 strain (AID 175); conditions: S. cerevisiae mlh1 rad18 strain growth inhibition; at 50.0 µM; hits give high values
Procedure, shortened: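 Read-out is yeast growth inhibition, calculated against vehicle-only controls. The compound was applied to a strain engineered with DNA damage repair alterations.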

Measured: growth inhibition

CCNc1ccc([N+](=O)[O-])cc1[N+](=O)[O-]
inactive: [1] 11.3% | [2] 16.9% | [3] 7.45% | [4] 4.5% | [5] -6.4% | [6] 5.9%

C#C[C@]1(O)CC[C@H]2[C@@H]3CCC4=C/C(=N/OC(=O)c5cccc6c(=O)c7ccccc7[nH]c56)CC[C@@H]4[C@H]3CC[C@@]21C
inactive: [1] 1.6% | [2] -4.5% | [3] 11.3% | [4] 9.7% | [5] -24.9% | [6] -3.55%

COc1ccc(N)cc1N
inactive: [1] 6.8% | [2] 18.1% | [3] 5.5% | [4] -42.4% | [5] 25.5% | [6] 11.1%

O=c1c2cc(Br)cc(Br)c2nc(CCCl)n1-c1ccc(O)c([N+](=O)[O-])c1
inactive: [1] -2% | [2] 15.8% | [3] -9.95% | [4] 16.3% | [5] -7.5% | [6] -0.8%

O=C1NCC2C3CCC(O3)C12 (configuration not stated)
inactive: [1] -6.3% | [2] -16.1% | [3] 7.95% | [4] -10.2% | [5] -17.4% | [6] -12.1%

Nc1ccc(C(=O)O)c([As](O)O)c1
inactive: [1] -6.95% | [2] 8.55% | [3] -1% | [4] 4.35% | [5] -4.3% | [6] 0.65%

OC(c1ccccc1)C(c1ccccc1)N1CCOCC1 (configuration not stated)
inactive: [1] -8.45% | [2] 4.1% | [3] -1.3% | [4] 1.65% | [5] 7.9% | [6] 9.75%

C[C@]12CC[C@H]3[C@@H](CCC4=CC(=O)CC[C@@]43C)[C@]1(O)CC[C@]2(O)C(=O)CO
inactive: [1] 11.2% | [2] -12.6% | [3] -30.4% | [4] -2.05% | [5] -17.3% | [6] -9.1%

CCOP(=O)(OCC)/C(C#N)=C/c1cnc(C)[nH]1
inactive: [1] -52.4% | [2] 24% | [3] -36% | [4] 26.4% | [5] 16.1% | [6] -5.55%

CN1CCC(O)(c2ccccc2)C(O)C1 (configuration not stated)
inactive: [1] 11.2% | [2] 29.1% | [3] 23.5% | [4] 32.3% | [5] -4% | [6] 39.2%

CCOP(=O)(O)OCC
inactive: [1] -16.6% | [2] -20.4% | [3] -20.1% | [4] -0.25% | [5] 0.95% | [6] -49.9%

CC(NC(=O)c1c(O)[nH]c(=S)[nH]c1=O)c1ccc([N+](=O)[O-])cc1 (configuration not stated)
inactive: [1] 17.9% | [2] 13.8% | [3] 35.8% | [4] 19.4% | [5] 12.1% | [6] 14.6%

CC(C)=CCC12Cc3ccc(O)cc3C(C(C)CN1)C2C (configuration not stated)
inactive: [1] -1.5% | [2] 9.8% | [3] 27.8% | [4] 11.8% | [5] 10.7% | [6] 25.7%

O=C1NC(=S)NC(=O)C1=Cc1ccncc1
inactive: [1] -19% | [2] -46.9% | [3] -7.7% | [4] 9.55% | [5] -26.9% | [6] -10.3%

O=C(NC(c1ccccc1)(c1ccccc1)c1ccccc1)N(CCCl)CCCl
inactive: [1] 5.95% | [2] 20.7% | [3] 12.9% | [4] 5.3% | [5] 39.5% | [6] -7.5%

C=CCN1CN(c2ccccc2)C2(CCN(CCCC3(c4ccc(F)cc4)OCCO3)CC2)C1=O
inactive: [1] -18.1% | [2] -7.55% | [3] 1.4% | [4] 0.4% | [5] 0.7% | [6] -13.8%

CC1CCC2C(C)C(=O)OC3OC4(C)CCC1C32OO4 (configuration not stated)
inactive: [1] -7.55% | [2] 4.2% | [3] -8.05% | [4] 27.8% | [5] 18.2% | [6] 2.7%

Cc1cc([N+](=O)[O-])c(N)c([N+](=O)[O-])c1
inactive: [1] -1.55% | [2] -11.1% | [3] -9.8% | [4] 3.6% | [6] -4.75%

CC(Cl)CN1CCN(CC(C)Cl)CC1 (configuration not stated)
inactive: [1] 2.95% | [2] -16.7% | [3] 34.4% | [4] 4.4% | [6] -10.3%

Nc1ccc([N+](=O)[O-])cc1
inactive: [1] -11.2% | [2] 2.8% | [3] -14.9% | [4] -6.55% | [6] -1%

O=[As](O)(O)CC(Br)CBr (configuration not stated)
inactive: [1] 5.5% | [2] 12% | [3] 5.95% | [4] -7.3% | [6] -3.4%

CN(C)C(=O)C(CC[N+](C)(C)C)(c1ccccc1)c1ccccc1
inactive: [1] 8.65% | [2] 5.5% | [3] 5.55% | [4] 24.7% | [6] -10.1%

ClCc1ccc(Cl)c(Cl)c1
inactive: [1] 16.1% | [2] 3.8% | [3] -3.05% | [4] 10.4% | [6] -20.4%

CC(C)(Br)[N+](=O)[O-]
inactive: [1] 9% | [2] -3.55% | [3] 4.45% | [4] 10.2% | [6] 1.8%

NC(=O)Nc1ccc([As]=O)cc1 (configuration not stated)
inactive: [1] 8% | [2] -5.7% | [3] -1.3% | [4] 11.5% | [6] 2.65%

NNC(=O)CCC(N)C(=O)O (configuration not stated)
inactive: [1] -20.3% | [2] -18.4% | [3] -35.3% | [4] -11.8% | [6] -49%

CCCC[C@H]1C(=O)O[C@H](C)[C@H](NC(=O)c2cccc(NC=O)c2O)C(=O)O[C@@H](C)[C@@H]1OC(=O)CC(C)C
inactive: [1] 18.4% | [2] 12.5% | [3] 30.9% | [4] 16.4% | [6] 44.2%

c1ccc2nc(-c3ccc4ccccc4n3)ccc2c1
inactive: [1] -5.95% | [2] -7.45% | [3] -3.4% | [4] -49.4% | [6] -12.2%

CC(Oc1ccc(-c2ccccc2)cc1)C(=O)O (configuration not stated)
inactive: [1] -14.8% | [2] -1.25% | [3] -9.25% | [4] -4.8% | [6] -23.4%

O=C1N=NC(Cl)c2ccccc21 (configuration not stated)
inactive: [1] -20.6% | [2] -13.5% | [3] -19.1% | [4] 2.65% | [6] -10.8%

CC1(C)c2ccccc2C(c2ccccc2)(c2ccccc2)[N+]1(C)C
inactive: [1] 63.4% | [2] 33.7% | [3] 52.2% | [4] 21.7% | [6] 49%

CCCCOP(=S)(N1CCCCC1)N1CCCCC1
inactive: [1] -8.15% | [2] 3.5% | [3] 5.75% | [4] 8.3% | [6] 0.95%

CC1N=C(c2ccccc2)C2(c3ccccc3)C(C)N12 (configuration not stated)
inactive: [1] -7% | [2] 6.8% | [3] -7.7% | [4] -29.2% | [6] 5.85%

O=C1NC(=O)C2(c3ccccc3)CCN1C2=O (configuration not stated)
inactive: [1] 1.35% | [2] 4.6% | [3] 1.8% | [4] -7% | [6] 10%

CN1CCCC1c1ccc[n+](C)c1 (configuration not stated)
inactive: [1] -2.95% | [2] 1.85% | [3] 5.6% | [4] -8.65% | [6] 3.35%

BrP(Br)(c1ccccc1)(c1ccccc1)c1ccccc1
inactive: [1] -1.6% | [2] -28.8% | [3] 17.1% | [4] 25.4% | [6] -0.1%

CC(=N/O)/C(C)=N\O
inactive: [1] 21% | [2] 14.8% | [3] 5.7% | [4] 13.4% | [6] 40.3%

S=C(N=Nc1ccccc1)NNc1ccccc1.[Ni]
inactive: [1] 12.3% | [2] -15.3% | [3] 2% | [4] 6.25% | [6] 0.5%

C=C1C(=O)OC2CCN3CC=C(COC(=O)C(C)(O)C4(CO4)C1C)C23 (configuration not stated)
inactive: [1] 11.1% | [2] 0.95% | [3] -20.9% | [4] -12.8% | [6] -59.5%

Cc1ccc(C(=O)C(C)N)cc1C (configuration not stated)
inactive: [1] -13.6% | [2] -13% | [3] -17.8% | [4] 15.2% | [6] 22.4%

CCOP(O)OCC
inactive: [1] 0.6% | [2] 11.4% | [3] -5.25% | [4] 23.9% | [6] -1.35%

Oc1ccc(Nc2ncnc3nc[nH]c23)cc1CN(CCCl)CCCl
inactive: [1] -5.85% | [2] -5.8% | [3] 3.95% | [4] -45.4% | [6] 3.65%

C[Si]1(C)CCCC2(C1)C(=O)NC(=O)NC2=O
inactive: [1] -31.6% | [2] -17.3% | [3] -9% | [4] -1.75% | [6] -41.5%

COC(=O)C(CCC(=O)O)NC(=O)OCc1ccccc1 (configuration not stated)
inactive: [1] 40.5% | [2] -1.35% | [3] 17.6% | [4] -7.7% | [6] 19.5%

O=[As](O)(O)c1cccc(O)c1
inactive: [1] -6.8% | [2] -7.25% | [3] -8.65% | [4] 3.7% | [6] -16.1%

Source: PubChem BioAssay (NCI)
